PubChem BioAssay AID743398 (Broad Institute, 2014)
The campaign covered roughly 300,000 compounds. About 3,600 (1.2%) were called active. Rule as the data show it: active = activation above about 30% (passing the limit was not always enough); inconclusive = no clear call, values can overlap the other calls. Shown is part of a subset that was picked to be rich in actives.

assay: Wnt/beta-catenin pathway activators, primary screen, cell-based, plate reader, single point (AID 743398); settings: Wnt/beta-catenin reporter cell assay, activator, at 9.35 µM, hits give high values;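 also: 0% = neutral control wells and 100% = positive control wells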

activation, inactive:
CC(=O)Nc1cccc(-c2csc(Nc3cccc(C)n3)n2)c1 26.8%
CCCCNc1cccc2c1S(=O)(=O)N[C@@H](C)CO2 -1.25%
Cc1noc(C)c1C(=O)Nc1ccccn1 -1.19%
NC(=O)c1ncn([C@@H]2O[C@H](C(=O)O)[C@@H](O)[C@H]2O)n1 3.51%
CCCCc1c(-c2ccc(Cl)cc2)ncn1CCc1ccccc1OC -10.4%
COc1ccc(-c2ccccc2C2Cc3nnccc3CN2C(=O)Nc2ccccc2)cc1 (configuration not stated) -2.13%
COC(=O)c1ccc(CSc2ccc(S(=O)(=O)N3CCCCC3)cn2)cc1 -0.89%
COc1ccccc1C1/C(=C(/O)c2ccc(OC(C)C)cc2)C(=O)C(=O)N1c1cc(C)on1 (configuration not stated) -12%
CC(NC(=O)COC(=O)c1cc(=O)[nH]c2ccccc12)c1ccccc1 (configuration not stated) -11.1%
Cc1cc(C(=O)COc2ccccc2Cl)c(C)n1C1CC1 -1.86%
O=[N+]([O-])c1ccc(C(S(=O)(=O)Cc2ccccc2)S(=O)(=O)Cc2ccccc2)cc1 -5.67%
CC(C)Oc1ccc(CN2CCC2(C)C(=O)NCc2ccc(C(F)(F)F)cc2)cc1 (configuration not stated) -2.84%
Cn1cccc1C(=O)OCC(=O)NCCc1ccccc1 15.6%
COc1ccc(OCC(=O)Nc2nnc(-c3ccco3)s2)cc1 -4.19%
O=C(c1ccc(Cl)cc1)n1cnc2ccccc21 0.992%
COC(=O)[C@@]12C[C@@H](CC(=O)N3CCC(c4ccccc4)CC3)C(=O)N(Cc3ccccc3)C1=CCC(C)(C)C2 -3.58%
COCc1[nH]nc2c1C(c1ccccc1)N(c1ccccc1)C2=O (configuration not stated) -1.18%
Cc1cccc(OCCC(=O)Nc2ccccc2C(N)=O)c1 1.98%
COc1ccc(-c2ccc(CN3C(C(C)C)C(=O)N(Cc4cn(CC5CCCCC5)nn4)CCS3(=O)=O)cc2)cn1 (configuration not stated) -0.388%
COC(=O)Cc1[nH]n(-c2nc3ccccc3s2)c(=O)c1C(C)=Nc1ccc(OC)cc1 -8.84%
O=C(O)Cn1cnc2c(NCc3ccccc3)ncnc21 -0.517%
OC[C@@H]1CN(Cc2ccc(-c3ccccc3)cc2)C[C@H](n2cnc3c(NC4CCCC4)ncnc32)O1 -4.89%
COc1ccc2oc(N)nc2c1 2.19%
COc1ccc(-c2cc(C(=O)NCCCn3ccnc3)no2)cc1 6.05%
CCc1c(-c2ccc(F)cc2)ncn1Cc1cccc(-c2ccccc2)c1 -4.88%
CC(C)CNc1cccc2c1S(=O)(=O)N[C@H](C)CO2 -4.07%
Cc1cc2c(cc1C)N1C(=O)c3cc4ccccc4cc3NC(=O)C1C(=O)N2 (configuration not stated) -1.58%
CCOC(=O)CNC(=O)N(C)[C@H]1C[C@H]2c3[nH]c4c(-c5ccc6c(c5)OCO6)cccc4c3CCN2C(=O)[C@H]1[C@H](C)O -4.82%
CSCCC(NC(=O)COc1ccccc1)C(=O)N1CCN(c2cccc(C(F)(F)F)c2)CC1 (configuration not stated) -3.61%
COC(=O)C1=C(C)N(Cc2cccc(C(F)(F)F)c2)C(=NCc2ccccc2)NC1c1ccc(Cl)cc1 (configuration not stated) -31.1%
CN1C(=O)C2CC(O)C(SC3CC4C(=O)N(C)C(=O)C4CC3O)CC2C1=O (configuration not stated) -1.16%
CC12CCC(=O)C=C1CCC1C2C(O)CC2(C)C1CCC2(O)C(O)CO (configuration not stated) 3.61%
O=C(NNc1ncnc2c1cnn2-c1ccccc1)c1ccco1 0.184%
N#CC1=C(N)N(c2ccccc2)C2=C(C(=O)CCC2)C1c1ccccc1 (configuration not stated) -0.648%
Cc1ccc(C(=O)CSc2nnc(Cn3nnc4ccccc43)n2C)cc1 -0.352%
Cc1ccc(S(=O)(=O)NCCC(=O)Nc2ccc(C)c(Cl)c2)cc1C -1.93%
COc1ccccc1NC(=O)/C=C/C(=O)O 0.198%
N/C(=N\OC(=O)Cc1ccc([N+](=O)[O-])cc1)c1ccccn1 1.55%
COc1ccccc1-c1cc2nc(NCc3cccc(Cl)c3)ccn2n1 -1.89%
CCc1nc2ccc(C(=O)NC3CCN(Cc4ccccc4)CC3)cn2c1N(CC)CCOC -0.563%
COC(=O)[C@@]12C[C@@H](CC(=O)NCCCCc3ccccc3)C(=O)N(Cc3ccccc3)C1=CCC(C)(C)C2 -3.6%
CCNC(=O)C1(C)CCCN(Cc2noc(-c3ccccc3OC)n2)C1 (configuration not stated) -3.24%
O=C(CSc1nc2cccc(F)c2c(=O)n1-c1ccccc1)Nc1ccc2c(c1)CCC2 -0.606%
Cc1ccc(NC(=O)c2ccco2)cc1 -2.54%
O=C(NCCOc1ccccc1)N1[C@H]2CC[C@@H]1C=C(c1ccc(F)cc1OCc1ccccc1)C2 -5.01%
O=C(NCc1ccccc1Cl)c1csc([C@@H]2O[C@H](CO)[C@@H](O)[C@H]2O)n1 -2.52%
CCOC(=O)/C=C/c1ccccc1O -1.18%
CCc1c(C)nc2cc(C)[nH]n2c1=O -2.02%
Nc1ccc(-c2nnc(-c3ccccc3)o2)cc1 2.79%
CC(C)CNC(=O)c1cc(-c2ccc(Br)cc2)on1 26.3%
O=C(NCc1ccccc1)[C@H]1CCCN1C(=O)[C@H]1CCCN1C(=O)c1cc(F)cc(F)c1 0.924%
C#CCN([C@@H](C)C(=O)OCC)S(=O)(=O)c1ccc(Br)cc1F -2.08%
O=C(c1ccncc1)N1CCN(c2ccc3ccccc3n2)CC1 3.16%
Cc1cc(=O)oc2c3c(cc(OCC(=O)NCC(O)c4ccccc4)c12)OC(C)(C)CC3 (configuration not stated) -1.47%
CCc1ccccc1NC(=O)CSc1nnc(-c2ccncc2)o1 0.131%
Cc1cnc(NC(=O)c2ccc(Cl)nc2)s1 29%
NC(=O)CSc1nnc(NC(=O)c2ccc(Br)o2)s1 3.36%
COc1ccc(C2=NN(C(C)=O)C(c3ccccc3)C2)cc1 (configuration not stated) 3.24%
Cc1ccc(NC(=O)c2c(NC(=O)CCC(=O)O)sc3c2CCCCC3)cc1 29.5%
CCOC(=O)C=Cc1ccc(C(=O)OCC)[nH]1 -4.57%
Cc1ccc(-c2ccc(CN3C(C(C)C)C(=O)N(Cc4cn(CCC5OCCO5)nn4)CCS3(=O)=O)cc2)cc1 (configuration not stated) -0.655%
COc1ccc(C2OC(CCc3ccccc3)Cc3[nH]c(=S)[nH]c(=O)c32)cc1 (configuration not stated) -4.52%
Cc1ccc(-c2nc3c(Cl)cc(C(F)(F)F)cn3c2Cc2cccc(Cl)c2)cc1 -3.09%
COc1cc(/C=C2/C(=O)ON=C2C)ccc1OCc1cccc(F)c1 13.4%
CC1(C)CC(=O)C=C(c2ccc(COC(=O)c3cc(F)cc(F)c3)cc2)C1=O 0.449%
O=C(O)CCCCc1nc2ccccc2s1 -1.61%
CC(=O)c1cnc(-c2ccccc2)s1 2.94%
COc1cc(NC(=O)C2=C(C)OCCS2)c(Cl)cc1C(=O)NCCCN1CCCC(C)C1 (configuration not stated) 2.04%
Cc1cc(C)n2c(NCc3ccccc3)c(CC(C)C)nc2n1 -0.325%
CCCCOCCCNC(=O)C[C@@H]1C[C@@]2(C(=O)OCC)CCCC=C2N(CCC2=CCCCC2)C1=O -4.42%
Cc1ccc(-c2nc(-c3ccncc3)no2)c(C)c1 0.571%

activation, active:
CCNc1nc(-c2cc3ccccc3o2)cs1 55.9%
O=C(/C=C/c1ccc(N2CCOCC2)cc1)c1ccccc1 38.7%
Cn1c(-c2ccc(C(=O)c3ccccc3)s2)nc2ccccc21 44.9%
COC(=O)c1ccc(NC(=O)c2ccco2)cc1 58%
Cc1ccc(NC(=O)Nc2ccc3oc(C)nc3c2)cc1 53.7%
O=C(/C=C/c1cnc2ccccc2n1)NC1CCCCCC1 49.2%
Cc1cc(C)c(C#N)c(SCC(=O)Nc2ccccc2)n1 39.1%
FC(F)(F)c1ccnc(Oc2ccc(C3=NCCS3)cc2)c1 50.4%
CCOC(=O)c1cn[nH]c1NC(=S)Nc1ccccc1 48.2%
O=C(NCCc1c[nH]c2ccccc12)c1cc2ccccc2oc1=O 40.4%
O=C(Nc1ccc(F)cc1)c1cc2c(s1)CCCC2 53%
Cn1cccc1C(=O)OCC(=O)c1ccc(Br)s1 47.9%
CCOC(=O)c1cccc(NC(=O)c2ccc(F)cc2F)c1 46.1%
Cc1c(C(=O)Nc2ccccn2)oc2ccc(Br)cc12 34.7%
O=C(COC(=O)c1ccc(O)cc1O)c1ccc2c(c1)OCCO2 53.6%
O=C(O)CSCc1nc2ccccc2s1 39.2%
